ChEMBL document CHEMBL3988442, “University of Dundee, Small-Polar-MMV Screening Library” (2021)

The compounds below were run against Shiga toxin 2 (Escherichia coli O157:H7) (UniProt P09385+P09386) (assay: E. coli 0.157:H7 Shiga Toxin SOP - stx2 screening assay). Conditions: 30 µM.
Assay type: functional
Design: scale not given: direction of the effect not stated beside the values

| Compound | Percent Effect |
| --- | --- |
| O=C(CCc1cc2n(n1)CCCN(Cc1ccccc1F)C2)NC1CC1 | -4.17% |
| O=C(NCC1CC1)[C@H]1C[C@@H]2CCN(Cc3nccs3)C[C@@H]2O1 | 0.967% |
| Cc1nc(CN2CCCC(NCc3ccsc3)C2)no1 (stereo not given) | -14.2% |
| Fc1cccc(CN2CCC(c3n[nH]c4ncccc34)CC2)c1F | -6.18% |
| CC(C)NC(=O)CC1COC2(CCN(Cc3ccccc3)CC2)C1 (stereo not given) | -36% |
| O=C(CN1CCOC(Cn2cccn2)C1)Nc1nncs1 (stereo not given) | -15.4% |
| O=C(O)c1cc2c(nc1O)CC(c1cccc(Cl)c1)CC2=O (stereo not given) | -22.1% |
| CC(C)Cc1noc(CN2CCN(CCO)CC2)n1 | 25.7% |
| CCN(CC)CCNc1ncc(-c2cc(C)no2)c(-c2ccoc2C)n1 | 7.04% |
| CCC1CCCCN1C(=O)c1ccc2[nH]nnc2c1 (stereo not given) | -3.51% |
| O=C(Cc1csc(-c2nnc[nH]2)n1)N1CCCC1Cn1cccn1 (stereo not given) | 5.43% |
| COC[C@@]12CC[C@@H](N3CCOCC3)C[C@H]1CCN(c1ncccn1)C2 | 17.6% |
| O=C(Cc1cccs1)N1C[C@@H]2COC[C@]2(COc2cccnc2)C1 | -1.18% |
| COc1ccc2c(c1)C1(CCN(Cc3ccncc3)CC1)N(C)CC2 | -1.38% |
| Cc1ccc(-c2nc(CN3CCC(C(=O)N(C)C)CC3)cs2)o1 | -24.2% |
| CCOc1cccc2c1OCC(C(=O)NS(=O)(=O)c1ccc(Cl)cc1)=C2 | 17% |
| Cn1ccc(CN2CCC(Oc3ccccc3)CC2)cc1=O | -5.66% |
| CNC(=O)Nc1cc(-c2ccc(Br)cc2)nn1CCO | 7.53% |
| COc1ccc(C(=O)N(C)Cc2nnc3ccccn23)c(OC)c1 | 24.6% |
| CCc1n[nH]c(C2CN(C(=O)CCc3cccs3)CCO2)n1 (stereo not given) | -49.5% |

| Compound | Percent Effect |
| --- | --- |
| CN(C)S(=O)(=O)N1CC[C@@H]2CN(Cc3cnn(C)c3)C[C@@H]2C1 | -8.71% |
| CC(C)N1CCO[C@H]2CN(C(=O)c3ccc(N(C)C)cc3)C[C@H]21 | -4.13% |
| CCc1nc2n(n1)CC(NCC(=O)Nc1ccc(Cl)cn1)CC2 (stereo not given) | 2.33% |
| Cc1cc(N2CCC3(CCC(=O)N(CC4CC4)C3)CC2)nc(N)n1 | 0.426% |
| O=C1N(CC2CC2)CCC12CCN(c1ncccn1)CC2 | -4.25% |
| CCc1ncc2c(n1)CN(CC(=O)Nc1ccc(Cl)cn1)CC2 | -9.49% |
| Cc1cn[nH]c1C1CCCCN1C(=O)CCN1CCCCCC1 (stereo not given) | 28.2% |
| COCCn1cc2c(n1)C(CNCc1ccc(F)cc1)OCC2 (stereo not given) | -6.53% |
| C[C@@H]1CN(C(=O)c2ccc(C#N)nc2)CC[C@@]1(O)C1CCOCC1 | -2.97% |
| CCc1ccc(CN2CCC3(CC2)NC(=O)CC3c2ccncc2)o1 (stereo not given) | -9.95% |
| Cc1cnn(CCNCc2csc(-c3cccs3)n2)c1 | 19.3% |
| Cc1ccc(C(=O)N2CCC(Oc3ccc(F)cc3F)CC2)c(=O)[nH]1 | 30.4% |
| CN(Cc1cc(-c2ccccc2)no1)C1CCCN(c2cccnn2)C1 (stereo not given) | -0.584% |
| CCNC(=O)CCc1c(C)nc2cc(O)nn2c1C | -21.5% |
| COc1ccccc1OCC(=O)NS(=O)(=O)c1ccc(C)s1 | 3.1% |
| COCCC(=O)N1CCn2c(COCC3CC3)cnc2C1C (stereo not given) | 5.04% |
| CCc1n[nH]c(C2CN(C(=O)c3ncoc3C(C)C)CCO2)n1 (stereo not given) | -12.1% |
| CCc1noc(C(C)N(C)CC(=O)Nc2cccc(C)n2)n1 (stereo not given) | -14.2% |
| CN1CC(=O)N(c2cnn(C)c2)CC12CCN(Cc1nccn1C)C2 (stereo not given) | -23.4% |
| CC(=O)NCCNC(=O)CN1CCN(Cc2nccn2C)C(C)C1 (stereo not given) | 2.09% |
